Shown are actives, neighbours in structure and some others; about 12% of the full set was active somewhere.
PLK1 PBD inh: PLK1 (human) polo-box domain binding inhibition; Plk1 PBD binding of FITC phosphopeptide, fluorescence polarization; Potency, µM, usual class: inhibitors; actives 2.8% (n = 360,000); AID 720504; further: series mostly up to about 57 µM; nearly all actives have a fitted effect of over 65% in size
G9a inh: G9a (human) methyltransferase inhibition; G9a H3K9 monomethylation, AlphaScreen, 2 h; Potency, µM (highest dose often 102 µM), hits mostly inhibitors; actives 8.8% (n = 350,000); AID 504332; further: nearly all actives have a fitted effect of over 75% in size
Target sequence (Q96KQ7 913-1193 limits assumed): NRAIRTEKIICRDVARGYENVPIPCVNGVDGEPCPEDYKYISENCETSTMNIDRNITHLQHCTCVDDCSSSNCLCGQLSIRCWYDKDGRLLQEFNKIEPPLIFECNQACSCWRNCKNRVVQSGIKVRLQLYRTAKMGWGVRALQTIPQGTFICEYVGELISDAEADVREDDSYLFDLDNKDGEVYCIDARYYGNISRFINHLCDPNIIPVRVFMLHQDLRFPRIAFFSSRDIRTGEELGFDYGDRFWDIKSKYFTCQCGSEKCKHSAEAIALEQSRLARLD
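Readings reflect AlphaScreen signal from monomethyl-H3K9 antibody detection. HMT at 20 nM; substrate b-H3K9 500 nM; cofactor SAM 20 uM; 2 h RT reaction; compounds tested as titrations in qHTS with 15 min preincubation.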
PI5P4Ka inh: inhibitors of human PI5P4K alpha; P48426; PI5P4Kalpha enzyme, ADP-Glo luminescence, 60 min; hits give low values; max response, %; actives 1.2% (n = 330,000); AID 652105; active means max response of -50% or lower; inconclusive means between -30% and -50%; inactive means -30% or higher; further: value at the top dose of about 77 µM
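Human PI5P4Kalpha with substrate in 0.038 M HEPES pH 7.4, 0.28 mM EGTA, 0.1% CHAPS, 5% DMSO; reaction started with 5 microM ATP (final), 60 min at room temperature. ADP formed read by ADP-Glo luminescence.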
BAZ2B block: blocks human BAZ2B; Q9UIF8; AlphaScreen BAZ2B-H3K14Ac peptide displacement; Potency, µM (doses to about 114 µM), usual class: inhibitors; actives 4.4% (n = 360,000); AID 504333; further: nearly all actives have a fitted effect of over 60% in size
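AlphaScreen displacement: compounds (up to 110uM) incubated 30 min at room temperature with a preformed 50 nM BAZ2B/50 nM biotinylated H3K14Ac peptide complex in PBS pH 7.4 with Tween-20. Donor and acceptor beads at 10 ug/mL final added, 20 min light-protected before reading.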
HP1b chromo inh: inhibitors of HP1-beta chromodomain binding to methylated histone tails | AlphaScreen HP1-beta / biotin-H3K9me3 peptide binding | Potency, µM (titrated, usually from 114 µM), most hits filed as inhibitors | actives 0.56% (n = 390,000); further: nearly all actives have a fitted effect of over 70% in size
Target sequence (P83916 whole entry, looked up): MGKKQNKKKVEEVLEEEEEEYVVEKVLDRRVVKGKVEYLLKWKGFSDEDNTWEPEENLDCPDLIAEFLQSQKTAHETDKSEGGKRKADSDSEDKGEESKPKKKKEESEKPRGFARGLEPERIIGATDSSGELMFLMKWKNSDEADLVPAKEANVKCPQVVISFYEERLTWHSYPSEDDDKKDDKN
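HP1-beta protein (50 nM final) preincubated 30 min at room temperature with biotinylated H3(1-18)K9me3 peptide (50 nM) in PBS pH 7.4, 0.01% Tween-20, then compound added for 30 min. AlphaScreen streptavidin donor/nickel chelate acceptor beads (10 ug/mL final), 30 min dark, luminescence read.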
JMJD2A Tudor inh: blocks the human JMJD2A Tudor domain; Potency, µM (top dose mostly 114 µM), actives largely listed as inhibitors; O75164; actives 4.4% (n = 390,000); AlphaScreen JMJD2A-Tudor / H3K4me3 peptide binding; AID 504339; further: nearly all actives have a fitted effect of over 50% in size
Numbers stand for hits; . = inactive; ? = inconclusive; / = no result given; [ ] = remark or other dose. Unless noted, the call rests on the fitted dose curve; in most records, active means well fitted curve in the direction sought with a large enough effect; inconclusive means small, poorly fitted or top-dose-only effect, or another doubt; inactive means no such curve, though single readings can be large; an effect the other way counts as inactive or inconclusive.

SMILES	PLK1 PBD inh	G9a inh	PI5P4Ka inh	BAZ2B block	HP1b chromo inh	JMJD2A Tudor inh
NS(=O)(=O)c1ccc(Nc2nc(-c3ccc(O)cc3)cs2)cc1	.	?	/	.	.	?
CCn1cc(/C=C(\NC(=O)c2ccc(OC)cc2)C(=O)NCCCn2ccnc2)c2ccccc21	.	.	.	?	.	?
CC(=O)Nc1nonc1NC(=O)CSC1=NCCS1	.	56.2µM	.	.	.	.
COc1cc(C(=S)N2CCCC2)ccc1OCC(N)=O	.	.	.	.	.	.
CCCCN(Cc1ccc(C(=O)N[C@H](C(=O)O)C(C)C)cc1)C(=O)C(c1ccccc1)c1ccccc1	?	/	.	/	.	89µM
Cc1cc2c(cc1S(=O)(=O)NCc1ccc(F)cc1)n(C)c(=O)c(=O)n2C	/	.	/	.	.	.
COc1ccc(NC(=S)NC(NC(=O)/C=C/c2ccccc2)C(Cl)(Cl)Cl)cc1 (stereo not drawn)	.	.	.	.	.	.
CSc1ccc(OC2CCCCC2NS(=O)(=O)c2ccccc2)cc1 (stereo not drawn)	24µM	.	.	.	.	?
O=[N+]([O-])c1ccc(CNc2cccc(F)c2)s1	.	50µM	.	.	.	?
Cc1ccc(C)c2[nH]c(=O)c(CN(Cc3ccco3)C(=S)NCC3CCCO3)cc12 (stereo not drawn)	.	39.8µM	.	?	.	.
O=C(NC(Cc1ccccc1)C(=O)O)/C(=C\c1ccc(Cl)cc1)NC(=O)c1ccco1 (stereo not drawn)	.	79µM	.	.	.	.
CCc1ccc(S(=O)(=O)Nc2cc(SCC(=O)O)c(O)c3ccccc23)cc1	1.2µM	3.5µM	?	?	?	22µM
COc1ccc(S(=O)(=O)Nc2ccc(-n3cccc3)cc2)cc1	?	50µM	.	71µM	45µM	56µM
CC(C)CN(C(=O)CC1OC(=O)c2ccccc21)c1c(N)n(Cc2ccccc2)c(=O)[nH]c1=O (stereo not drawn)	.	56µM	.	.	.	.
N#Cc1ccc(CN2CCN(C(=O)CNC(=O)Cc3cccc4ccccc34)CC2)cc1	.	50µM	.	.	.	.
O=C(N/N=C/c1cccn1-c1ccccc1)c1ccncc1	.	.	.	?	.	.
CCCNS(=O)(=O)c1ccc(NC(=O)c2ccccn2)cc1	.	.	.	.	.	20µM
CC(=O)c1cccc(NC(=O)c2oc(C)nc2C)c1	.	45µM	/	.	.	.
COc1cccc(Oc2nccc(N(C)C)c2C#N)c1	.	.	.	.	.	.
Cc1cccc(NC(=S)NNC(=O)c2ccccc2Br)c1	.	5µM	.	.	.	.
Cc1nc2sccn2c1-c1csc(NCc2ccccc2)n1	?	?	/	?	?	63µM
Cc1cc(=O)n(Cc2ccccc2Cl)c2c1c(C)nn2-c1ccccc1	/	.	/	.	.	.
O=C(NCc1ccccn1)/C(=N/O)c1ccccc1	3.4µM	.	?	.	.	.[11.4 µM]
CCOC(=O)c1cnc(-n2nc(C)cc2C)nc1Nc1ccc2c(c1)OCO2	/	?	/	.	/	/
C[N+](C)(C)CCOC(=O)C1(c2ccccc2)CCCC1	?	3.5µM	.	.	?	.[11.4 µM]
SMILES	PLK1 PBD inh	G9a inh	PI5P4Ka inh	BAZ2B block	HP1b chromo inh	JMJD2A Tudor inh
Cc1cc(C)c2c(NC(N)=S)n[nH]c2n1	.	25µM	.	.	.	32µM
CCNc1nc(NCC)nc(N/N=C/c2ccc(O)c(O)c2)n1	.	39.8µM	.	?	.	.
Cc1cc(C(=O)OCC(=O)Nc2ccc(F)c(F)c2F)c(C)o1	?	.	.	.	.	20µM
COC(=O)c1ccc2nc(-c3ccc(F)cc3)c(Cc3ccccc3C(F)(F)F)n2c1	.	/	.	/	/	/
CCCCN(CC)Cc1ccc(CNS(=O)(=O)c2cc3c(cc2Cl)NC(=O)CO3)o1	/	.	/	.	.	.
COc1ccc(C2(C(=O)Nc3ccc(S(=O)(=O)Nc4nc(C)cc(C)n4)cc3)CCCC2)cc1OC	.	50.1µM	.	.	.	.
CCOc1ccccc1CN1CCc2nc(N3CCN(c4ccccc4F)CC3)ncc2C1	/	?	/	56.2µM	.	79.4µM
Cc1ccc(C(C[N+](=O)[O-])Sc2ccc(N)cc2)cc1 (stereo not drawn)	6.7µM	40µM	.	?	.	.
Cc1ccc(/C(O)=C2\C(=O)C(=O)N(c3cc(C)on3)C2c2cccc(Br)c2)cc1 (stereo not drawn)	.	.	.	.	.	.
CN(CC(=O)Nc1ccc(N2CCOCC2)cc1)C(=O)CCc1cc(C(C)(C)C)c(O)c(C(C)(C)C)c1	.	.[0.501 µM]	.	50µM	.	?
CC1(C)Cc2c(C#N)c(NCc3ccco3)nc(-c3ccco3)c2CO1	.	?	?	.	.	.
O=C(Nc1nc(-c2ccccn2)cs1)C12CC3CC(CC(O)(C3)C1)C2	?	28.2µM	.	14.1µM	?	.[11.4 µM]
O=C(NNC(=O)c1ccc(Br)s1)c1cccc(Cl)c1	.	.[12.7 µM]	.	.	.	.
Cc1ccc(CNC(=O)c2ccc3c(=O)n(CCCN4CCCC4=O)c(=S)[nH]c3c2)cc1	.	?	.	.	.	.
Cc1cc(C)nc(NS(=O)(=O)c2ccc(NC(=O)C3(c4ccc([N+](=O)[O-])cc4)CCCC3)cc2)n1	.	?	.	.	.	.
O=C(N[C@@H](Cc1ccccc1)C(=O)N1CCN(S(=O)(=O)c2ccccc2F)CC1)c1ccco1	.	/	.	/	.	.
Cc1noc(C)c1-c1ccc2ncnc(NCc3cccn3C)c2c1	/	/	/	/	/	.
CC(=O)Nc1sc(N)nc1-c1ccccc1	.	?	.	.	.	.
CN(C1CCCCC1)S(=O)(=O)c1ccc(=S)[nH]c1	21µM	.[12.7 µM]	.	.	.	.
COc1ccc(C2=NOC3(CC(=O)N(c4ccc(F)cc4)C3=O)C2)c(OC)c1 (stereo not drawn)	.	50µM	/	.	.	.
c1ccc(C(CN2CCOCC2)c2ccccc2)cc1	.	25µM	/	?	?	4µM
Cc1c(F)cccc1NC(=O)CCCCCC1NC(=O)NC1C (stereo not drawn)	.	0.71µM	.	1µM	?	0.89µM
COc1ccc(-c2nc(-c3ccccc3)nc(N3CCN(C)CC3)c2C#N)cc1	.	.	.	?	.	?
COC(=O)C1=C(C)N(c2ccc(C(=O)OC)cc2)C(=O)C1	.	.[12.7 µM]	.	.	.	.
COc1ccc(C(CC(=O)O)c2ccc3c(c2)OCO3)cc1 (stereo not drawn)	.	.[2.33 µM]	.	.	.	.
CCCC1(C(=O)OCC)NC(c2ccc(N(C)C)cc2)C2C(=O)N(c3ccccc3)C(=O)C21 (stereo not drawn)	.	8.9µM	.	.	.	?
Nc1nccc(-c2nn(-c3ccc(Cl)cc3)ccc2=O)n1	.	/	.	.	.	.
